Data: PubChem BioAssay AID1851 (National Center for Advancing Translational Sciences (NCATS), 2009)
The whole screen tested about 16,000 compounds, of which about 2,600 (16%) were called active. Inconclusive results (about 20%) are left out. Calls come from the whole dose curve; as a rule, active = well fitted curve in the direction sought with a large enough effect; inconclusive = small, poorly fitted or top-dose-only effect, or effect the other way; inactive = no such curve, though single readings can be large or run the other way. The list is a sample of the results.

biological target: Cytochrome P450 2D6 (Homo sapiens) (UniProt P10635); assay: Cytochrome panel assay with activity outcomes; settings: recombinant CYP, pro-luciferin dealkylation, luminescence, p450-cyp2d6; series mostly up to 57.1 µM
% is set by controls: 0 for no effect and ±100 for the full control effect.

Chain of Cytochrome P450 2D6 (Homo sapiens) (P10635 whole entry, looked up): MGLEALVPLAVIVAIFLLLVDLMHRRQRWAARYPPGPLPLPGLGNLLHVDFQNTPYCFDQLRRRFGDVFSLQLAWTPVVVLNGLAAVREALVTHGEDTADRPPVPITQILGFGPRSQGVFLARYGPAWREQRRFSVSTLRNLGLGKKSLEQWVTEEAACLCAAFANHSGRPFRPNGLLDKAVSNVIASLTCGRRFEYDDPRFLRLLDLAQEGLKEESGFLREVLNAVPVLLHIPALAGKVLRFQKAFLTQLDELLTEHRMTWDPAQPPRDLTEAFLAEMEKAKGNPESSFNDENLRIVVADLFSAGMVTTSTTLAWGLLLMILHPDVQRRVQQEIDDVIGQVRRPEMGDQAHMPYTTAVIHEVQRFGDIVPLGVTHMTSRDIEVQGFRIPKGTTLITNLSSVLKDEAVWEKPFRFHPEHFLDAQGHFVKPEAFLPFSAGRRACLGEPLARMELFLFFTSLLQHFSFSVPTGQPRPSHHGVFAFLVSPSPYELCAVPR

AC50, inactive:
COc1ccc(-n2c(=O)c(-c3cccs3)nc3cnc(Nc4cccc(OC)c4)nc32)cc1
O=C(c1cccc(F)c1)N1CCC2(CC1)CCN(c1ccccc1)CC2
CCC/C=C(\CCC)C(NC(=O)c1ccc(C(F)(F)F)cc1)c1ccc(C(F)(F)F)cc1 (centres undefined)
CCCC(=O)NC(Nc1ccccc1F)C(Cl)(Cl)Cl (centres undefined)
Cc1ccc[n+](CC(=O)c2cc3ccccc3oc2=O)c1
CCN(CC)c1ccc(NC(=O)CSc2nnc3nc(C)cc(C)n23)cc1
COCC(=O)N1CCC2(CC1)CN(Cc1ccccc1OC)C2
C/C(=N\Nc1nnc(-c2ccccc2)c(-c2ccccc2)n1)c1cccc([N+](=O)[O-])c1
Clc1ccc(N2CCCCCC2)nn1
COc1ccc(NC(=O)N2CCCC3(CCNCC3)C2)cc1
CCCn1nc(Oc2nc(NCC)nc(NC(C)C)n2)ccc1=O
Clc1ccc(Sc2cc(N3CCOCC3)nc(-c3ccccc3)n2)cc1
CC(C)COP(=O)(OCC(C)C)C(O)c1ccccc1F (centres undefined)
O=C(Nc1ccccc1-c1nc2ccccc2[nH]1)c1ccc(S(=O)(=O)N2CCCCC2)cc1
CCOC(=O)CSc1nnc(CNC(=O)c2ccc(OC)cc2)n1C1CCCCC1
Cc1sc2c(c1C)c(=O)n(-c1ccccc1)c1nnc(C)n21
CC(C)(C)NC[C@H](O)c1cc(O)cc(O)c1
Cc1ccc(N(C(=O)C(F)(F)F)C(C(=O)NC2CCCCC2)c2cccs2)cc1C (centres undefined)
Fc1ccc(C2=Nn3c(Cc4ccccc4F)nnc3SC2)cc1
Cn1cc(-c2nc3cncnc3n(-c3ccccc3)c2=O)c2ccccc21
CNNCc1ccc(C(=O)NC(C)C)cc1
O=C1C(Cc2ccccc2)C(c2ccccc2)N1c1ccccc1 (centres undefined)
CCCCC(C=O)NC(=O)C(CC(C)C)NC(=O)OCc1ccccc1 (centres undefined)
CCOC(=O)C(Sc1ncnc2c1sc1nc(N3CCOCC3)c3c(c12)CCCC3)c1ccccc1 (centres undefined)
Cn1c(=O)[nH]c(=O)c2c1nc(CN1CCOCC1)n2CCCO
Cc1ccc(NC(=O)C2C3CCCC2C3c2ccccc2)cc1C (centres undefined)
O=C1c2ccccc2C(Cc2ccncc2)(Cc2ccncc2)c2ccccc21
Cc1ccc(CCN2CC(C(=O)NCCN3CCOCC3)CC2=O)cc1 (centres undefined)
OCCN1CCOCCOCCN(CCO)CCN(CCO)CC1
Clc1ccc2oc(-c3cccnc3)nc2c1
CCC(C)n1c(NC(=O)c2ccccc2)c(C#N)c2nc3ccccc3nc21 (centres undefined)
CN(C)c1ncnc2ccc(-c3ccccc3C#N)cc12
COc1cc(/C=C2/C(=N)N3OC(C)=CC3=NC2=O)ccc1OCCOc1ccc(C)cc1
Cc1ccc(C(=O)Nc2cc(Cl)ccc2OC(=O)c2ccc(C)cc2)cc1
c1cncc(CNc2cc(-c3ccoc3)ncn2)c1
COc1cc(OC)c(C2C(C(=O)O)c3ccccc3C(=O)N2C)cc1OC (centres undefined)
COc1ccc(C(O)P(=O)(OC(C)C)OC(C)C)cc1OC (centres undefined)
CC1Cc2ccccc2N1C(=O)C1CCCCN1S(=O)(=O)c1ccccc1 (centres undefined)
COc1ccc2nc(SCC(=O)Nc3ccc4c(c3)OCCO4)[nH]c2c1
CCn1ncc(/C=C/C(=O)NCc2cn(C)nc2C)c1C
CCn1c(COc2ccccc2)nnc1SCC(=O)Nc1cc(OC)ccc1OC
O=C(/C=C\NCC(=O)c1ccccc1)c1ccccc1
CCC(C#CCN1CCCCC1)(CC)OCCC#N
N[C@@H](C(=O)O)c1ccc(C(=O)O)cc1
COc1ccc(NC(=O)COC(=O)c2c3c(nc4ccccc24)CCCC3)cc1
Cc1cccc(C)c1NC(=O)c1cc2c(=O)c3ccccc3oc2nc1C(F)(F)F
CCc1cc2c(Sc3nc4ccccc4s3)ncnc2s1
COCCn1c(=O)c(C)nc2cnc(N3CCN(C)CC3)nc21
O=C1C2C3c4ccccc4C(c4ccccc43)C2C(=O)N1c1nc(-c2ccccc2)cs1 (centres undefined)
Cc1ccc(Oc2nn[nH]n2)cc1
Cc1nn(C(=O)c2ccco2)c(C)c1Sc1ccc(Br)cc1
Cc1ccc(C2CC(C(F)(F)F)n3nc(C(=O)NCCN4CCOCC4)cc3N2)cc1 (centres undefined)
CC(=O)N(/N=C1\Sc2ccccc2C1=O)c1ccccc1
CCc1ccc(NC(=O)Cn2nc(C(F)(F)F)c3c2CCC3)cc1

AC50, active:
N#Cc1nc(-c2cccs2)oc1NCc1ccccc1 4.47 µM
NC1=NC2(CCCCC2)N=C(Nc2ccc(F)cc2F)N1 12.6 µM
COc1ccc(CNc2ccnc(-c3ccccc3OC)n2)c(OC)c1 3.98 µM
O=[N+]([O-])c1ccc(N/N=C\c2cccn2-c2ccccc2)nc1 4.47 µM
CCCc1cc(C(=O)Cc2nc3ccccc3s2)c(O)cc1O 1.41 µM
COc1ccccc1CNc1ccnc(-c2ccc3c(c2)OCO3)n1 0.794 µM
Cc1ccccc1NC(=O)CSc1nnc(-c2ccccc2)n1-c1ccccc1 1.78 µM
C1CCC(N=C(NC23CC4CC(CC(C4)C2)C3)N2CCOCC2)CC1 0.631 µM
COC(=O)N1CCC[C@@]2(CCN(C(c3ccccc3)c3ccccc3)C2)C1 2 µM
CCOc1ccc(OCCOCCN2CCc3ccccc3C2)cc1 1.12 µM
O=C(NCCCN1CCN(c2cccc(Cl)c2)CC1)C1CCC(=O)N1Cc1ccccc1Cl (centres undefined) 5.01 µM
c1nc(N2CCNCC2)c2cc(-c3ccc4c(c3)OCO4)ccc2n1 2.51 µM
c1ccc(C[n+]2cccc(-c3cc4ccccc4[nH]3)c2)cc1 1.26 µM
COc1cccc(-c2cc(N(C)Cc3ccco3)ncn2)c1 15.8 µM

activity, negative = inhibition, inactive:
O=C(O)C[C@H](S)C(=O)O -2.12% [at 11.4 µM]
CCOC(=O)N/N=C1/C[C@@H](O)[C@@H](O)[C@@H]2[C@@H]3C(=O)N(c4cccc(Oc5ccccc5)c4)C(=O)[C@H]3CC[C@H]12 2.57% [at 11.4 µM]
Cc1ccc(S(=O)(=O)Oc2cc(N)c3c(n2)CCC3)cc1 -20.4% [at 11.4 µM]
N[C@@H](Cc1ccnnc1)C(=O)O -0.458% [at 11.4 µM]
C=C1C=C(Br)C2(OCCCO2)[C@H]2OC12 (some centres undefined) 3.88% [at 11.4 µM]
BrC(c1cccc2ccccc12)c1cccc2ccccc12 11.2% [at 11.4 µM]
